For 60 compounds, inhibition results are on record in PubChem BioAssay AID602123 (The Scripps Research Institute Molecular Screening Center, 2011).

In all, about 360,000 compounds went through this assay and about 1,500 (0.42%) were called active. No stated cut-off is given here; in the data, active means inhibition above about 13% (passing the limit was not always enough); inactive means the rest. For the sample, actives were picked, then their nearest neighbours and some compounds at random.

For orientation: inhibition means the drop in the measured response relative to a control, in per cent.

In this test the target is Lon protease (Escherichia coli (strain K12)) (UniProt P0A9M0). As to the kind of experiment: E. coli eLon protease inhibition – biochemical, fluorescence polarization, primary screen (AID 602123).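 Further: 0% = enzyme with probe and DMSO and 100% = no enzyme.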 To be noted: purified E. coli Lon protease, at 7.94 µM, hits give high values.
Lon protease (Escherichia coli (strain K12)), sequence (P0A9M0 whole entry, looked up): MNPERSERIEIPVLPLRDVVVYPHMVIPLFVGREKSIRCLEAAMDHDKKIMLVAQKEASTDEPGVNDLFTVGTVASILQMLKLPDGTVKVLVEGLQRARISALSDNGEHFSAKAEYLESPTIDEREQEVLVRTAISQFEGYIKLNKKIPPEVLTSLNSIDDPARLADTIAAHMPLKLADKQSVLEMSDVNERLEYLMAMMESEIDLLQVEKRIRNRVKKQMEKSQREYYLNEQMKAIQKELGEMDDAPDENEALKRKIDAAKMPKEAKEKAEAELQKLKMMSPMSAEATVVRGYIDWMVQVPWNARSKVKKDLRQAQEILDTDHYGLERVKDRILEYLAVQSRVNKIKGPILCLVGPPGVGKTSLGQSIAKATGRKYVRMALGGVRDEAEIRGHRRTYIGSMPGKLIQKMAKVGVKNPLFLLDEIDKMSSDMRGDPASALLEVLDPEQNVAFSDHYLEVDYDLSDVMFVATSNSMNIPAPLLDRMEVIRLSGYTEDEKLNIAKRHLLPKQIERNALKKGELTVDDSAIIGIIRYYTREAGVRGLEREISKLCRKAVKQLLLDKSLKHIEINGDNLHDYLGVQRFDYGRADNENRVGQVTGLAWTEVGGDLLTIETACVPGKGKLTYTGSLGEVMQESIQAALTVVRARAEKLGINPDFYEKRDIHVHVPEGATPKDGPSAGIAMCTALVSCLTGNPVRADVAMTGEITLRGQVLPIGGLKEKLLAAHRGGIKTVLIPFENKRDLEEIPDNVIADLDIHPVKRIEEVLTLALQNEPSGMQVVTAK
`OCCC1CN(Cc2cccc(O)c2)CCN1CCc1ccccc1` (stereo not given): the inhibition was -2.49% (inactive). To `CCN(CC)C(=O)CN(c1cccc(OC)c1)S(=O)(=O)c1ccc(C)cc1` belongs -0.24% (inactive). On to `CSCCC(NS(=O)(=O)/C=C/c1ccccc1)C(=O)N1CCC(C)CC1` (stereo not given), for which the inhibition was -1.94% (inactive). To `COc1cc(NC(=O)COC(=O)c2cnc(C)cn2)c(C)cc1[N+](=O)[O-]` belongs -4.63% (inactive); to `CCCCCCCCOC1OC(CO)C(O)C(O)C1NC(C)=O` (stereo not given), 5.86% (inactive); to `Cc1cc2nc3c(=O)n(Cc4ccccc4)c(=O)[nH]c3nc2cc1N`, 182% (active). To `COCCn1c(N)c(NCc2ccccc2)c(=O)[nH]c1=O` belongs 31.1% (active); to `CC(C)Cc1ccc(-c2cc3nc(NCc4cccc(Cl)c4)ccn3n2)cc1`, -0.63% (inactive); to `O=C(Cc1ccc(S(=O)(=O)N2CCCC2)s1)NC1CCCCCC1`, -1.79% (inactive).

As to `COc1ccc(-c2onc3ccc(C(C)=O)cc23)cc1`, the inhibition is 97% (active). To `O=C(OC1CCOC1=O)c1ccc(-c2nc3ccccc3s2)s1` (stereo not given) belongs -3.38% (inactive); to `CCOCCOCCC(C(=O)O)P(=O)(c1ccccc1)c1ccccc1` (stereo not given), 1.28% (inactive); to `COc1cc([C@H](Cc2ccccc2)NC(C)=O)oc(=O)c1`, 17.6% (active). The value for `O=C(O)c1ccc(OCC2CCCO2)cc1` (stereo not given) was -7.47% (inactive); that for `Cc1ccc(CNC(=O)CCN2C(=O)[C@@H]3Cc4ccccc4CN3C2=O)cc1` was 1.97% (inactive); that for `Cc1nn(C)c(C)c1CN(C(=O)CCc1nnc(Cc2c[nH]c3ccccc23)o1)C(C)C` was 12.7% (inactive). The value for `CNS(=O)(=O)c1ccc2c(c1)[nH]c(=S)n2C` was 62.6% (active); that for `O=C(C1CC1)N1N=C(c2ccc(Br)cc2)CC1(O)C(F)(F)F` (stereo not given) was -8.02% (inactive); that for `O=C(c1cccc(Br)c1)N1CCN(C2=NS(=O)(=O)c3ccccc32)CC1` was -1.34% (inactive).

For the compound `Cc1nc(N)sc1-c1ccccc1`, the inhibition was -2.59% (inactive). The value for `CCOC(=O)N1CCC(NC(=O)CCc2cn(C)c3ccccc23)CC1` was -2.75% (inactive). The value for `CN1CCN(S(=O)(=O)c2ccc(N3CCN(S(=O)(=O)c4cccs4)CC3)nc2)CC1` was -1.23% (inactive); that for `CC(=O)CC[C@@H](C)O[C@@H]1OC(C)[C@H](O)CC1O` (stereo not given in full) was 1.06% (inactive). The value for `Cc1ccccc1Nc1nc(N)nc(CSc2nnc3ccccn23)n1` was 7.49% (inactive). `Cc1cccc(N(Cc2ccccc2)C(=O)c2ccccc2F)c1`: the inhibition was 0.91% (inactive).

As for `NC(=O)c1nnsc1-c1ccc(-c2snnc2C(N)=O)cc1`, the inhibition is 1.17% (inactive). To `Cc1ccc2c(c1)nnc1nnc(SCC(=O)O)n12` belongs 62% (active). To `COc1c(C(=O)N2CCCC2)ccc2ccccc12` belongs -2.3% (inactive). The value for `CCOc1ccc(CCN2C(=S)N([C@@H](CC(C)C)CN3CCC[C@@H]3CN3C(=S)NC[C@@H]3Cc3ccc(O)cc3)C[C@@H]2Cc2ccc(O)cc2)cc1` was 1.84% (inactive).

Regarding `O=C(Nc1ccn(Cc2ccccc2)n1)c1n[nH]c([N+](=O)[O-])c1Cl`, the inhibition was 1.99% (inactive). As to `CNc1cnc(-c2cc(OC)c(OC)c(OC)c2)cn1`, the inhibition is 1.98% (inactive).

Regarding `CCN1C(=O)[C@H]2[C@@H](c3ccc(-c4ccc(OC)cc4)cc3)N[C@@](Cc3ccccc3)(C(=O)OC)[C@H]2C1=O`, the inhibition was -4.73% (inactive).

As for `CCN(CC)C(=O)CSc1nnc(-c2ccc(S(=O)(=O)NCc3ccccc3Cl)cc2)o1`, the inhibition is 11.8% (inactive). The value for `O=C1C(C=NCC2CCCO2)=C(O)c2ccccc21` (stereo not given) was 3.5% (inactive); that for `CC1Cc2cc(/C(O)=C3\C(=O)C(=O)N(Cc4cccnc4)C3c3ccccc3F)ccc2O1` (stereo not given) was -8.03% (inactive).

Turning to `Cc1ccc(Sc2ccncc2S(N)(=O)=O)cc1`, the inhibition was -17.1% (inactive). The value for `O=C1C=C(NCCNc2c(F)c(F)c(CO)c(F)c2F)CCC1` was 16.1% (active); that for `Cc1cc(Br)cn2c(Cc3cccc(F)c3)c(-c3cccc(Br)c3)nc12` was -1.91% (inactive).

Turning to `O=S(=O)([N-]c1nc2ccccc2nc1-[n+]1ccc(Cc2ccccc2)cc1)c1ccc(Br)s1`, the inhibition was 51.7% (active). `COc1nc(N(C)C)nc(N2CC(=O)N(CCNS(=O)(=O)c3ccc(C)cc3)C2=N)n1`: the inhibition was -0.47% (inactive). The value for `Cc1ccc(Cc2c(-c3ccco3)nc3ccc(Cl)cn23)cc1` was -7.56% (inactive); that for `CC(C)c1ccc(S(=O)(=O)N2CCN(C(C)C(=O)NC3CCCC3)CC2)cc1` (stereo not given) was 8.04% (inactive). The value for `COc1ccccc1Oc1ccc(N2CC(C(=O)OCC(=O)c3ccc(F)cc3)CC2=O)cc1` (stereo not given) was 2.52% (inactive). In the case of `C/C(=N\NC(=O)c1ccc(C)cc1)C1C(=O)c2ccccc2C1=O`, the inhibition was 3.32% (inactive). The value for `C/C(CC(O)(/C=N/O)c1ccccc1)=N\O` (stereo not given) was -3.3% (inactive); that for `Cc1ccc(NC(=O)Cc2nnc(SCC(=O)Nc3nncs3)n2C)cc1` was 45.4% (active); that for `CCOc1ccc(NC(=O)C2CCN(C(=O)N3CCOc4ccccc43)CC2)cc1` was -11.2% (inactive). As to `CC(C)C(=O)Nc1nnc(Sc2ccc(N(C)C)cc2)s1`, the inhibition is -6.47% (inactive). The value for `O=C(CN1CCCSc2ccccc21)N1CCN(S(=O)(=O)c2cccc(F)c2)CC1` was 19.9% (active); that for `N#CC1=C(N)OC2=C(C(=O)CCC2)C1C1CC=CCC1` (stereo not given) was 20% (active). To `CCc1cc2c(=O)c(-c3ccon3)c(N)oc2cc1OC` belongs -12.2% (inactive); to `O=C1c2ccccc2C(=O)c2c1cccc2N1CCN(Cc2ccccc2)CC1`, 5.59% (inactive). `Cc1ccc(S(=O)(=O)N2CCN(C(=O)CSc3cc(C)ccc3C)CC2)c(C)c1`: the inhibition was 1.59% (inactive).

Regarding `CCN(CCCCOC(=O)c1ccc(OC)c(OC)c1)C(C)Cc1ccc(OC)cc1` (stereo not given), the inhibition was -2.66% (inactive).

Take `CCOCCc1nn2c(=O)cc(CSCC(=O)Nc3cccc(C)c3C)nc2s1`: the inhibition is 4.06% (inactive). The value for `CCc1ccc(NC(=O)C(=O)N/N=C(\C)CC(=O)NCCOC)cc1` was 28.6% (active). As for `Cc1ccn(C(CC(=O)c2ccc(Br)cc2)C(=O)O)n1` (stereo not given), the inhibition is 5.2% (inactive). To `CCc1cc(=O)oc2cc(C)cc(OCC(=O)N3CCC[C@@H]3C(=O)O)c12` belongs 3.5% (inactive).

`O=C(CSc1n[nH]c(-c2cccs2)n1)N1CCCCC1`: the inhibition is 0.33% (inactive). In the case of `O=C(Nc1ccc(F)c(Cl)c1)C1CCN(S(=O)(=O)c2cccnc2)CC1`, the inhibition was 1.53% (inactive).
